{
  "source": "PubChem BioAssay AID2685",
  "about": "(National Center for Advancing Translational Sciences (NCATS), 2010)",
  "note": "About 2,100 (0.66%) of roughly 320,000 compounds were called active. Not shown: some 53% with an inconclusive outcome. Calls come from the whole dose curve; as a rule, active = well fitted inhibition curve with a large enough effect in the signal ratio, with a control signal flat (not every such curve was filed as active); inconclusive = small, poorly fitted or top-dose-only effect, or effect the other way, or a change in a side signal; inactive = flat fitted curve, though single readings scatter; the % refers to the signal ratio. This excerpt belongs to a sample that is enriched for actives. Potency is the fitted concentration of half-maximal effect.",
  "data": [
    {"assay": "qHTS Assay for Lipid Storage Modulators in Drosophila S3 Cells;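 for cell number change: cells counted by Cell Tracker Red CMTPX staining in the red channel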; for lipid storage change, negative = inhibition: % is set by controls: 0 for no effect and ±100 for the full control effect", "conditions": "BODIPY lipid droplet fluorescence, 18-24 h, cells fed with added oleic acid; cell number change: measured here: cell count max response; series mostly up to 46.1 µM; lipid storage change, negative = inhibition: at the top concentration", "method_in_brief": "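Laser-scanning cytometry quantifies lipid droplet accumulation (500–530 nm total intensity; droplet/cell object ratio) in oleic acid-fed (400 uM added) Drosophila S3 cells treated with a concentration series. 20 uM Triacsin C defined 100% inhibition.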", "units": {"cell number change": "%"}, "values": [
      {"smiles": "CC1CN(C(=O)c2ccc(COc3ccccc3Br)o2)CC(C)O1", "note": "(centres undefined)", "lipid storage change, negative = inhibition": "15.9% (inactive)", "cell number change": 21.6},
      {"smiles": "O=c1[nH]cnc2sc3c(c12)CCC3", "outcome": "inactive", "cell number change": 25.4},
      {"smiles": "CC(C)=C1C2CCC1C(C(=O)NCc1ccccc1)C2C(=O)O", "note": "(centres undefined)", "Potency": "25.9 µM (active)", "cell number change": -4.67},
      {"smiles": "COC(=O)c1ccc(CON2C(=O)c3ccccc3C2=O)cc1", "lipid storage change, negative = inhibition": "-5.5% (inactive)", "cell number change": -3.96},
      {"smiles": "COc1ccc(/C=C/c2cc(C(F)(F)F)[nH]c(=O)n2)cc1OC", "lipid storage change, negative = inhibition": "-12.5% (inactive)", "cell number change": 7.45},
      {"smiles": "CC(=O)c1ccc(NC(=O)CN(C)CC(=O)Nc2cccc(F)c2)cc1", "outcome": "inactive", "cell number change": 10.5},
      {"smiles": "CSc1nc(=S)n(-c2ccccc2)c(C)c1C(C)=O", "lipid storage change, negative = inhibition": "-5.3% (inactive)", "cell number change": -14.2},
      {"smiles": "O=C(CN1CCN(S(=O)(=O)c2ccccc2)CC1)NCCc1ccccc1", "lipid storage change, negative = inhibition": "0.573% (inactive)", "cell number change": 12.2},
      {"smiles": "COc1ccc(CNC2c3ccccc3-c3ccccc32)cc1OC", "Potency": "3.66 µM (active)", "cell number change": 14.9},
      {"smiles": "O=C(NC(Cc1ccccc1)C(=O)O)/C(=C/c1ccccc1)NC(=O)c1ccccc1", "note": "(centres undefined)", "lipid storage change, negative = inhibition": "-12.2% (inactive)", "cell number change": -7.82},
      {"smiles": "Cn1c(NC(=O)/C=C\\c2ccccc2)cc(=O)n(C)c1=O", "outcome": "inactive", "cell number change": -2.62},
      {"smiles": "Cc1cc(C)cc(C(=O)/C=C2\\NC(=O)CS2)c1", "lipid storage change, negative = inhibition": "-9.56% (inactive)"},
      {"smiles": "S=C(NCCc1ccccc1)N1CCn2cccc2C1c1ccncc1", "note": "(centres undefined)", "Potency": "7.31 µM (active)", "cell number change": 15.3},
      {"smiles": "COc1ccc(NC(=O)N2CCCC(CNS(=O)(=O)c3cccs3)C2)c(C)c1", "note": "(centres undefined)", "lipid storage change, negative = inhibition": "12.7% (inactive)", "cell number change": -5.03},
      {"smiles": "O=C1NC2(CCSC2)C(=O)N1CC(=O)N(Cc1ccccc1)C1CCS(=O)(=O)C1", "note": "(centres undefined)", "lipid storage change, negative = inhibition": "-0.0384% (inactive)", "cell number change": 1.14},
      {"smiles": "CCOC(=O)N=S(N)(=O)c1ccccc1", "note": "(centres undefined)", "Potency": "14.6 µM (active)", "cell number change": -1.15},
      {"smiles": "Cc1ccc(S(=O)(=O)N2CCN(C(=O)COC(=O)Cc3ccc(F)cc3)CC2)c(C)c1", "outcome": "inactive", "cell number change": -6.09},
      {"smiles": "Cc1c(NC(=O)/C=C/c2ccc(S(=O)(=O)N3CCOCC3)cc2)c(=O)n(-c2ccccc2)n1C", "lipid storage change, negative = inhibition": "5.25% (inactive)", "cell number change": 8.27},
      {"smiles": "O=C(Cc1ncc(C(F)(F)F)cc1Cl)NNc1cccc(F)n1", "lipid storage change, negative = inhibition": "-0.459% (inactive)", "cell number change": 2.59},
      {"smiles": "COCCn1c(Cc2ccccc2)nnc1SCC(=O)N1CCCC1=O", "lipid storage change, negative = inhibition": "10.9% (inactive)", "cell number change": 2.89},
      {"smiles": "COc1cccc(C(=O)NCc2nnc(SCC(=O)Nc3nccs3)n2-c2cccc(C)c2)c1", "lipid storage change, negative = inhibition": "7.07% (inactive)", "cell number change": -7.27},
      {"smiles": "O=C(Nc1cccc(O)c1)C(=O)Nc1ccccn1", "lipid storage change, negative = inhibition": "16% (inactive)", "cell number change": 0.58},
      {"smiles": "S=C(Nc1ccccn1)NC1CCCCC1", "lipid storage change, negative = inhibition": "22.6% (inactive)", "cell number change": -4.33},
      {"smiles": "COc1cc(OC)cc(C(=O)NCc2ccc3[nH]c(C)cc3c2)c1", "lipid storage change, negative = inhibition": "-15.4% (inactive)", "cell number change": -3.37},
      {"smiles": "O=C(NC(Cc1ccccc1)C(=O)O)/C(=C/c1ccco1)NC(=O)c1cccc([N+](=O)[O-])c1", "note": "(centres undefined)", "lipid storage change, negative = inhibition": "-3.12% (inactive)", "cell number change": -0.0963},
      {"smiles": "O=C(C1CCN(S(=O)(=O)c2ccccc2F)CC1)N1CCN(Cc2ccc3c(c2)OCO3)CC1", "outcome": "inactive", "cell number change": -10.8},
      {"smiles": "CCOC(=O)c1ccc(NC(=S)NNC(=O)c2cc(-c3cccnc3)nc3ccccc23)cc1", "lipid storage change, negative = inhibition": "-22.8% (inactive)", "cell number change": -10.9},
      {"smiles": "Cc1cccc(Nc2nc(N)c([N+](=O)[O-])c(NCCO)n2)c1", "lipid storage change, negative = inhibition": "0.152% (inactive)", "cell number change": -0.837},
      {"smiles": "CCOC(=O)CNC(=O)CSc1nc(Cc2cccs2)nc2ccccc12", "lipid storage change, negative = inhibition": "-32.5% (inactive)", "cell number change": -11.5},
      {"smiles": "COc1ccccc1CN(C)C(=O)CN1C(=O)c2ccccc2C1=O", "outcome": "inactive", "cell number change": 14.5},
      {"smiles": "CC1CCC(NCCNC(=O)c2ccco2)CC1", "note": "(centres undefined)", "Potency": "0.82 µM (active)", "cell number change": 15.3},
      {"smiles": "COCCn1c(SCC(=O)Nc2ccc(F)cc2)nc2ccccc2c1=O", "lipid storage change, negative = inhibition": "-11.7% (inactive)", "cell number change": 3.47},
      {"smiles": "O=C(CCN1C(=O)/C(=C\\c2ccccc2F)SC1=S)N1CCCCC1", "lipid storage change, negative = inhibition": "0.243% (inactive)", "cell number change": 13.6},
      {"smiles": "COc1ccccc1NC(=O)Cc1cccc2ccccc12", "lipid storage change, negative = inhibition": "-19.7% (inactive)", "cell number change": -14.6},
      {"smiles": "O=C(CSc1cn[nH]n1)Nc1ccccc1F", "cell number change": 16.5, "lipid storage change, negative = inhibition": "-23.4% [at 0.0737 µM] (inactive)"},
      {"smiles": "COc1ccc(/C=C/C(=O)NC(C)CCc2ccccc2)cc1OC", "note": "(centres undefined)", "lipid storage change, negative = inhibition": "-7.83% (inactive)", "cell number change": 0.149},
      {"smiles": "COc1cc(NC(=O)N[C@H](C(=O)O)C(C)C)cc(OC)c1", "Potency": "5.8 µM (active)", "cell number change": -13.1},
      {"smiles": "Cc1cc(C)n2nc(C(=O)Nc3ccc(S(=O)(=O)N(C)C)cc3)nc2n1", "lipid storage change, negative = inhibition": "-29.8% (inactive)", "cell number change": -26.7},
      {"smiles": "Cc1cccc(Cn2c(N(C)CCO)nc3c2c(=O)[nH]c(=O)n3C)c1", "lipid storage change, negative = inhibition": "7.8% (inactive)", "cell number change": 28.6},
      {"smiles": "CC1=N/C(=C/c2cccnc2)C(=O)O1", "outcome": "inactive", "cell number change": -0.0715},
      {"smiles": "C/C(=N\\NC(=O)Cc1cccn1C)c1ccc([N+](=O)[O-])cc1", "lipid storage change, negative = inhibition": "8.91% (inactive)", "cell number change": 2.69},
      {"smiles": "CCC1CN(C(=O)N2CCC(C(=O)NCCc3ccc(OC)cc3OC)CC2)c2ccccc2O1", "note": "(centres undefined)", "Potency": "5.17 µM (active)", "cell number change": 1.47},
      {"smiles": "Cc1nc(Nc2ccccc2Br)c2nnn(Cc3ccccc3)c2n1", "lipid storage change, negative = inhibition": "-10.6% (inactive)", "cell number change": 8.19},
      {"smiles": "CCCCCOC(=O)c1ccccc1C(=O)O", "lipid storage change, negative = inhibition": "22.4% (inactive)", "cell number change": 16.1},
      {"smiles": "CCC(C(=O)NC(C)(C)C)N(Cc1ccccc1Cl)C(=O)c1snc(C(N)=O)c1N", "note": "(centres undefined)", "outcome": "inactive", "cell number change": -22.3},
      {"smiles": "Cc1c(C(=O)N2CCN(C(=O)c3ccccc3)CC2)oc2ccc(F)cc12", "Potency": "1.84 µM (active)", "cell number change": -15.5},
      {"smiles": "CC(C)c1ccc2c(c1)C1Cc3ccccc3C1N2", "note": "(centres undefined)", "Potency": "9.2 µM (active)"},
      {"smiles": "CCOC(=O)C(=CNc1ccc(C(F)(F)F)cc1)C(=O)OCC", "outcome": "inactive", "cell number change": 11.9}
    ]}
  ]
}
